High-throughput results from PubChem.
CatG inh = human cathepsin G inhibitors, primary screen, biochemical, pooled compound mixtures, AMC fluorescence; 62,000 compounds, 0.2% hits; purified enzyme, AMC-tetrapeptide fluorescence; AID 581, 2007; inhibition, % at 5 µM (by protocol); P08311;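 active = inhibition above 20% in each of the two mixture wells holding the compound; inactive = inhibition of 20% or less in either well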;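 also: 0% = enzyme control without mixture and 100% = blank lacking enzyme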
Target sequence (P08311 21-244 limits assumed): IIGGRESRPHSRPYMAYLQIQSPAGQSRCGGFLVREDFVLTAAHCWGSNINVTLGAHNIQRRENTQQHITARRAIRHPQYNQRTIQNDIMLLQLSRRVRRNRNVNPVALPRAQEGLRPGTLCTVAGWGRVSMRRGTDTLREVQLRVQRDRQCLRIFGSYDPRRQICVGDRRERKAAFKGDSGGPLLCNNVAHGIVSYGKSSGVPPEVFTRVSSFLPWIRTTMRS
CatB block = human cathepsin B inhibitors, primary screen, biochemical, fluorogenic substrate; purified cathepsin B, fluorescence; inhibition, %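 (tested at 10 µM)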; 63,000 compounds, 0.1% hits; in the data active = inhibition above about 21%;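 also: 0% = enzyme with no compound and 100% = no enzyme blank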
CatB mixtures = cathepsin B inhibitors from pooled compounds, primary screen, biochemical, compound mixtures, AMC fluorescence | P07858 | Purified cathepsin B, AMC dipeptide fluorescence | inhibition, %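 (ten-compound pools at 5 µM per compound and 50 µM total)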 | 62,000 compounds, 0.06% hits | AID 488, 2006; in the data active = inhibition above about 22%, passing the limit was not always enough;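 also: 0% = enzyme without compound and 100% = no enzyme blank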
CatS inh = inhibitors of human cathepsin S, biochemical, compound mixtures. inhibition, %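 (tested at 5 µM per compound within 10-compound mixtures)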. 62,000 compounds, 0.06% hits. P25774. recombinant cathepsin S, AMC dipeptide fluorescence, pooled mixtures; in the data active = inhibition above about 32%, passing the limit was not always enough;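 also: 0% = enzyme without compound and 100% = blank without enzyme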
CatL block = inhibitors of human cathepsin L, biochemical; Procathepsin L (Homo sapiens), P07711; purified cathepsin L, fluorogenic substrate, fluorescence; inhibition, %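 (tested at 10 µM)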; 58,000 compounds, 0.17% hits; AID 460, 2006; in the data active = inhibition above about 45%;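 also: 0% = enzyme with no compound and 100% = no enzyme blank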
C1s block = complement C1s protease inhibitors, primary screen, biochemical, 10-compound mixtures. 62,000 compounds, 0.16% hits. mean inhibition % of two 10-compound mixtures (stronger effect = higher value), % at 5 µM (by protocol). AID 538, 2006. purified C1s, fluorogenic AMC substrate, pooled mixtures;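 active = inhibition above 20% in each of the two 10-compound mixture wells holding the compound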;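 also: 0% = enzyme wells lacking compound mixture and 100% = no-enzyme blank wells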
Active calls of the source: *; ? = inconclusive; . = no result given. Most compounds without a hit are left out; they make up all but 0.54% or so of the library.

SMILES	CatG inh	CatB block	CatB mixtures	CatS inh	CatL block	C1s block
CCOc1ccc(CCNC(=O)Cn2c(-c3nonc3N)nc3ccccc32)cc1OCC	-6	65*	51*	3	52*	-16
Nc1ccc2ncccc2c1N	.	7	.	.	79*	.
COc1ccc(C(=O)n2nc(-c3ccco3)nc2SC)cc1OC	40*	7	3	-2	.	70*
COc1ccc(Cl)c(Cn2c(NCc3ccccn3)nc3c2c(=O)n(C)c(=O)n3C)c1	1	-2	-1	22	-1	-10
O=C(NCc1ccco1)c1cc2nc(C3CC3)cc(C(F)(F)F)n2n1	2	-3	5	-4	0	2
COc1ccc(-n2c(=O)c3c4c(sc3n3cnnc23)CC(C)CC4)cc1 (stereo not drawn)	0	-3	9	31	48*	-3
CC[C@@H](C)[C@H](NC(=O)OC(C)(C)C)c1nnc(S(=O)(=O)Cc2cc(C)ccc2C)o1	27*	19	11	8	31	4
O=C(Nc1ccccc1C(F)(F)F)N1CCCCCC1	-5	-4	39	0	-11	3
Cc1cc(=O)[nH]c(SCC(=O)c2ccc(C(C)C)cc2)n1	11	-3	0	5	23	57*
Cc1noc(/C=C/N(C)C)c1S(=O)(=O)N1CCN(c2ccccc2)CC1	7	2	0	-3	53*	27
CC(=O)NC(C)C(=O)OCc1ccc(Cl)cc1Cl (stereo not drawn)	4	-3	1	-13	8	6
COc1ccc(Cl)c(Cn2c(NCCCO)nc3c2c(=O)n(C)c(=O)n3C)c1	2	1	1	5	57*	-28
Cc1cc2nnc(SCc3ccccc3)n2c(N)n1	-1	2	2	5	7	6
COc1ccc(CCNC(=O)Cn2c(-c3nonc3N)nc3ccccc32)cc1OC	10	14	12	-7	10	9
CCSc1ccccc1C(=O)n1nnc2ccccc21	35*	32*	30*	-6	3	39*
Cn1nccc1C(=O)Nn1cnnc1	-23	-7	-5	-25	8	-170
COc1ccc(CNc2nc(-c3cccnc3)nn2C(=O)c2ccco2)cc1	12	1	-7	-2	-6	0
CS(=O)(=O)N(CC(=O)N1CCCCC1)C1CCCCC1	0	2	3	5	3	2
COc1ccccc1C(=O)n1nc(-c2ccco2)nc1N	13	0	1	10	8	-5
CC(=Nc1ccc2c(c1)nc(CO)n2C)C1=C(O)CC(C)(C)CC1=O	12	7	2	2	19	6
CCOC(=O)CN1C(=O)CSc2ccccc21	2	-4	5	-2	6	-30
COCc1nc2ccccc2n1CCOc1ccccc1OC	5	7	-2	-4	1	-40
NC(=O)C1(N2CCCCC2)CCN(C(=O)Nc2ccccc2C(F)(F)F)CC1	37	5	4	-11	3	25*
O=C(CNC(=O)c1ccco1)OC(C(=O)c1ccccc1)c1ccccc1 (stereo not drawn)	-2	18	?	0	78*	-9
COc1ccccc1CNC(=O)CCn1c(=O)[nH]c2ccsc2c1=O	2	-2	7	9	3	3
COc1ccc(-c2nc(SC)n(C(=O)c3ccco3)n2)cc1	20*	5	5	13	.	63*
Nc1cc(OC(=O)c2cccs2)nn1S(=O)(=O)c1ccc(F)cc1	18	56*	55*	-2	-3	17
CCC(C)C(NS(=O)(=O)c1ccc(C)cc1)C(=O)NCCN1CCOCC1 (stereo not drawn)	-1	6	3	16	25	-11
